The viability is a read-out of living cells in per cent, often relative to untreated cells.

A number with no mark means an inactive call.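 Rule for the calls: active = viability at 10 µM of 29.74% or lower, 3 SD below the compound median; inactive = the rest.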

Here are results for 30 molecules from PubChem BioAssay AID1004 (SRMLSC, 2008).

A short description of this assay: viability of HCT116 lacking mutant beta-catenin – cell-based, DP diverse set, validation, pilot screen (AID 1004). As to conditions: HCT116 (mutant beta-catenin deleted) viability, CellTiter-Glo, 60 h; at 10 µM; active compounds read low.

On to `CCOC(=O)c1ncn2c1CN(C)C(=O)c1cc(F)ccc1-2`, for which the viability was 99.8%.
To `O=C(c1ccc(F)cc1)C1CCN(CCn2c(=O)[nH]c3ccccc3c2=O)CC1` belongs 104%; to `CCC[C@@H]1C[C@@H](C(=O)NC(C(C)Cl)[C@H]2O[C@H](SC)[C@H](O)[C@@H](O)[C@H]2O)N(C)C1` (stereo not given in full), 95.6%.
To `Cc1ccc(Cl)c(Nc2ccccc2C(=O)O)c1Cl` belongs 98.9%; to `Cn1c(=O)c2[nH]cnc2n(C)c1=O`, 100%; to `C/C(=C\CNc1ncnc2c1ncn2[C@@H]1O[C@H](CO)[C@@H](O)[C@H]1O)CO`, 102%.
Under `CN(C)c1ccc(/C=C2\C(=O)Nc3ccccc32)cc1` stands 80.2%.
On to `CC(C)C[C@@H](NC(=O)[C@@H](O)[C@H](N)Cc1ccccc1)C(=O)O`, for which the viability was 92.8%.
For the molecule `CC1(C)CCC[C@@](C)([C@H]2CC[C@]3(C)[C@@H]2[C@H](O)C[C@@H]2[C@@]4(C)CC[C@H](O)C(C)(C)[C@@H]4[C@@H](O)C[C@]23C)O1`, the viability was 97.9%.
Under `CC[N+](CC)(CC)CC(=O)Nc1c(C)cccc1C` stands 101%; under `O=C1OC(c2cc(I)c(O)c(I)c2)(c2cc(I)c(O)c(I)c2)c2ccccc21`, 97.5%.
Take `C[C@@H]1C(=O)O[C@@H]2CC34C5CC(C(C)(C)C)[C@]36C(O)C(=O)O[C@@H]6O[C@@]4(C(=O)O5)[C@@]12O` (stereo not given in full): the viability is 72.1%.
To `CC1=C(/C=C/C(C)=C/C=C/C(C)=C/C=C/C=C(C)/C=C/C=C(C)/C=C/C(=O)[C@]2(C)C[C@@H](O)CC2(C)C)C(C)(C)C[C@H](O)C1` belongs 95.5%.
Take `CCN(CC)C(=S)SSC(=S)N(CC)CC`: the viability was 76.5%.
To `CC1COC2=C1C(=O)C(=O)c1c2ccc2c1CCCC2(C)C` (stereo not given) belongs 32.2%; to `COc1cc2c(c(OC)c1OC)-c1ccc(OC)c(=O)cc1[C@@H](NC(C)=O)CC2`, 39.6%; to `CO[C@@H]1[C@@H](OC(N)=O)[C@@H](O)[C@H](Oc2ccc3c(O)c(NC(=O)c4ccc(O)c(CC=C(C)C)c4)c(=O)oc3c2C)OC1(C)C`, 99.5%.
As to `CN1C2CCC1CC(OC(=O)C(CO)c1ccccc1)C2` (stereo not given), the viability was 97.1%.
To `CC(C)C[C@H]1C(=O)N2CCC[C@H]2[C@]2(O)O[C@](NC(=O)[C@@H]3C=C4c5cccc6[nH]c(Br)c(c56)C[C@H]4N(C)C3)(C(C)C)C(=O)N12` belongs 89.9%; to `CC(C)CC(=O)N[C@H](C(=O)N[C@H](C(=O)N[C@@H](CC(C)C)[C@@H](O)CC(=O)N[C@@H](C)C(=O)N[C@@H](CC(C)C)[C@@H](O)CC(=O)O)C(C)C)C(C)C`, 100%.
Under `Clc1ccc2ncnc(NCc3ccc4c(c3)OCO4)c2c1` stands 95.8%; under `CCn1cc(C(=O)O)c(=O)c2ccc(C)nc21`, 94.8%; under `O=c1[nH]cc(F)c(=O)[nH]1`, 58.1%.
Under `C=CC1(C)CC(=O)C2(O)C(C)(O1)C(OC(C)=O)C(O)C1C(C)(C)CCC(O)C12C` (stereo not given) stands 86%; under `O=C(O)c1ccccc1O`, 103%; under `Nc1nc2ncc(CNc3ccc(C(=O)NC(CCC(=O)O)C(=O)O)cc3)nc2c(=O)[nH]1` (stereo not given), 95.3%.
For `O=C1CCC(N2C(=O)c3ccccc3C2=O)C(=O)N1` (stereo not given), the viability is 96.1%.
Under `COc1cc(-c2ccc(=O)[nH]n2)ccc1OC(F)F` stands 105%; under `COC(=O)Nc1nc2ccc(C(=O)c3cccs3)cc2[nH]1`, 38.8%.
Under `Nc1ccn([C@H]2CC[C@@H](CO)O2)c(=O)n1` stands 102%.
